Dicer inh – blocks human Dicer maturation of pre-miR-21. Q9UPY3. cat-ELCCA pre-miR-21 Dicer processing, chemiluminescence; hits give high values. z-score at 25 µM. actives 6% (n = 47,000). AID 1347074; in the data active means z-score above about 3, passing the limit was not always enough;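 further: plate controls were vehicle for no effect and no enzyme for full effect; higher signal means more uncleaved substrate so more Dicer inhibition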
Target sequence (Q9UPY3 whole entry, looked up): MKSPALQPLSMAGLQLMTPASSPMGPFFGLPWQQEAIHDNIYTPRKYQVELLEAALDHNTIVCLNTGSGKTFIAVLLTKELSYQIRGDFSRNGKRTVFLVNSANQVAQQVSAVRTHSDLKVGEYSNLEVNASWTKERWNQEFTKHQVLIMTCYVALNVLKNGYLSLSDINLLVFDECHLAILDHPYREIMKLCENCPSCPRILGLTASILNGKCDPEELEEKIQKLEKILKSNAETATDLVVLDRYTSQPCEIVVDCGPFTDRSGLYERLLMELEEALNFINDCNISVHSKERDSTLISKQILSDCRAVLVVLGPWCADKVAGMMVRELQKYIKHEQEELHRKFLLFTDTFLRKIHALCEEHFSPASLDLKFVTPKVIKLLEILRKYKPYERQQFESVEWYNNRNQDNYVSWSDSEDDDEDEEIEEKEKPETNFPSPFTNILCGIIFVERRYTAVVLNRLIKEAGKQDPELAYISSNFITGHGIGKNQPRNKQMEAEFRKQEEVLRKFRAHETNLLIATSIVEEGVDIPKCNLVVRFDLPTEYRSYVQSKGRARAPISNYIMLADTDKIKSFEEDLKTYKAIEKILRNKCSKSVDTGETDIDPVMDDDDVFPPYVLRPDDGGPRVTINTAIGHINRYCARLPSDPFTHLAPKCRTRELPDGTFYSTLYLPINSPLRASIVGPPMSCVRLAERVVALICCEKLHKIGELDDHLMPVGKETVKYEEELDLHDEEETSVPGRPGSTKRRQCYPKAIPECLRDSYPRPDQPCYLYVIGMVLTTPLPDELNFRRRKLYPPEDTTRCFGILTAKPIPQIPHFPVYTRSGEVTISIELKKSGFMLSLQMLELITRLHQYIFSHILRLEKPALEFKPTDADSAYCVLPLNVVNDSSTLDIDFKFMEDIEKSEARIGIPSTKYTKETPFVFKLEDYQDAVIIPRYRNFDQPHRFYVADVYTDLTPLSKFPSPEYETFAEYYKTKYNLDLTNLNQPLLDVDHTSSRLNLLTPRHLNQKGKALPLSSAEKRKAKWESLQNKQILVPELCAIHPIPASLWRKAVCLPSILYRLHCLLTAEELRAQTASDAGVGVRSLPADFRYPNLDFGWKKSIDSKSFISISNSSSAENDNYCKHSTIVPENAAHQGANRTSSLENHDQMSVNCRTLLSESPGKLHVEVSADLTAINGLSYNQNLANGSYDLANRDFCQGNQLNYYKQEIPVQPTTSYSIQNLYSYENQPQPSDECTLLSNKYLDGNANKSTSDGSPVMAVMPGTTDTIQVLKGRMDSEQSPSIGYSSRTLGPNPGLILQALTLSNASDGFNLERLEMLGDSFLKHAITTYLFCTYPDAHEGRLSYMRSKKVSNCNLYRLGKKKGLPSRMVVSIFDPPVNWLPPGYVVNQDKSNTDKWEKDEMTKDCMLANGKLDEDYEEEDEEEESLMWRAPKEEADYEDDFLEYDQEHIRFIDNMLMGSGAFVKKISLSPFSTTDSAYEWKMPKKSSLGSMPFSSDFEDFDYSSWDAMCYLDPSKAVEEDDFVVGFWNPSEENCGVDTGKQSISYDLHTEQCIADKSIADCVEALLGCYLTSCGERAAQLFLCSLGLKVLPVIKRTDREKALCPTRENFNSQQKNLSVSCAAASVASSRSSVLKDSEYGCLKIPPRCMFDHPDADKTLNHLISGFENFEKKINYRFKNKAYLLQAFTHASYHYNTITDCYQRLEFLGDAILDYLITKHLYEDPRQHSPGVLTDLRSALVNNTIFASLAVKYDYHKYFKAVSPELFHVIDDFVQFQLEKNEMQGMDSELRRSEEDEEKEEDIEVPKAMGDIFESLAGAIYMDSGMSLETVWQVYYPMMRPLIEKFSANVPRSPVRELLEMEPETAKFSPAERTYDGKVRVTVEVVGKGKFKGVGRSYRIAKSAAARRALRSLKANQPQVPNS
An asterisk follows results filed as active. The full list was thinned out, with hits kept by preference.

How did COC(=O)/C(C#N)=C\c1cccc2ccccc12 do in these assays?
Dicer inh: 0.57

What do the screens show for `CCO/C=C1\SC(=S)N(CCc2ccc(OC)c(OC)c2)C1=O`?
Dicer inh: 1.2

How did O=C(Cn1nc(C(F)(F)F)c2c1CCC2)Nc1cccc(Cl)c1 do in these assays?
Dicer inh: -0.44

What do the screens show for `Nc1nc(Nc2ccc(Cl)cc2)n[nH]1`?
Dicer inh: 5.4*

What do the screens show for `O=C(Nc1ccc(OC(F)(F)F)cc1)c1c(-c2ccccc2)nnc2ccccc12`?
Dicer inh: 29*

What do the screens show for `Cc1sc2nc(-c3ccccc3)oc(=O)c2c1C`?
Dicer inh: 1.5

Results for Cn1nc(-c2ccccc2)c(C#N)c1S(C)(=O)=O ?
Dicer inh: 3.2*

Results for C=CCN1C(=O)C(O)(CC(=O)c2ccc(C)cc2C)c2ccccc21 (stereo not given) ?
Dicer inh: -1

How did CCCC(=O)N(c1ccc2oc(=O)sc2c1)S(=O)(=O)c1ccc(OC)c(OC)c1 do in these assays?
Dicer inh: 4.2*

Results for O=C(NCc1ccccc1)N1c2ccccc2Sc2ccccc21 ?
Dicer inh: -0.87

How did CCOC(=O)Cn1c(-c2ccccn2)nc2ccccc21 do in these assays?
Dicer inh: -0.59

What do the screens show for `COc1cc(NC(=O)c2c(-c3ccccc3Cl)noc2C)cc(C(F)(F)F)c1`?
Dicer inh: -0.51

What do the screens show for `COC(=O)c1sc(NC(C)=O)nc1C`?
Dicer inh: -0.11

What do the screens show for `O=S(=O)(c1ccccc1)N1CCCC1c1cccs1` (stereo not given)?
Dicer inh: -0.38

What do the screens show for `CCn1c(NCc2cc(OC)ccc2OC)nc2ccccc21`?
Dicer inh: 2.8

Results for COc1nc(NS(=O)(=O)c2ccc(C)cc2)nc(C)c1Cl ?
Dicer inh: -0.17

How did Nc1ccc(-c2nc3ccc(-c4nc5ccccc5o4)cc3[nH]2)cc1 do in these assays?
Dicer inh: 6.5*

How did COc1ccc(-c2nc3c4cnn(-c5ccccc5)c4ncn3n2)cc1OC do in these assays?
Dicer inh: -0.47

What do the screens show for `O=C(OCc1ccccc1)C1=NNC2(CC(=O)N(c3ccc(Cl)cc3)C2=O)C1` (stereo not given)?
Dicer inh: 1.1

Results for Cc1cc(N2CCN(c3ccc(Cl)cc3)CC2)n2ncnc2n1 ?
Dicer inh: -1.3

Results for Nc1ccc(Oc2ccccc2)cc1 ?
Dicer inh: 5*

What do the screens show for `FC(F)(F)c1cccc(NCCNc2nccc(C(F)(F)F)n2)n1`?
Dicer inh: 0.11

What do the screens show for `CN1C(=O)c2cccc3cc([N+](=O)[O-])cc(c23)C1=O`?
Dicer inh: 0.58

How did Cc1cc(C)c(SCCC(=O)N2CCN(c3ncc(C(F)(F)F)cc3Cl)CC2)c(C)c1 do in these assays?
Dicer inh: -3.2

What do the screens show for `CCCCNc1nc(-c2ccc(-c3ccccc3)cc2)cs1`?
Dicer inh: -0.27

What do the screens show for `O=C1CC(c2cccs2)CC2=C1C(c1ccc(Cl)c(F)c1)Nc1ccccc1N2` (stereo not given)?
Dicer inh: 4.2*

How did COc1ccc2[nH]c(-c3ccccc3)nc(=S)c2c1 do in these assays?
Dicer inh: -0.55

How did O=[N+]([O-])c1cc(C(F)(F)F)ccc1Oc1c(Cl)cccc1Cl do in these assays?
Dicer inh: -1

What do the screens show for `CCCc1ccc(-c2nc(CS(=O)(=O)C(C)(C)C)no2)cc1`?
Dicer inh: -1.1

Results for Cc1ccc2c(c1)C(=O)C(=O)N2CCOc1ccc(Br)cc1 ?
Dicer inh: 0.93

Results for O=C1Nc2ccc(Br)cc2C(c2ccccc2)C1N1CCCCC1 (stereo not given) ?
Dicer inh: 1.9

Results for CCOc1ccc(-c2nc(-c3ccc(Cl)cc3)no2)cc1OCC ?
Dicer inh: 3.6*

What do the screens show for `CC1=C(C(=O)OCCc2ccccc2)C(c2cccnc2)C2=C(CCCC2=O)N1` (stereo not given)?
Dicer inh: 0.89

What do the screens show for `COC(=O)C1=C(C)NC(C)=C(C(=O)OC)C1c1cccc(C)n1`?
Dicer inh: -0.04

How did COCCCNC(=S)N/N=C/c1ccc(O)cc1 do in these assays?
Dicer inh: -0.81

What do the screens show for `CSc1nc(C)nc(Nc2ccc(Cl)cc2Cl)c1C#N`?
Dicer inh: -0.83

How did CCOC(=O)c1[nH]c(C)c(CC)c1C do in these assays?
Dicer inh: 4.3*

Results for CC1CCN(C(=O)C(C(=O)c2ccc(Br)cc2)n2ccccc2=O)CC1 (stereo not given) ?
Dicer inh: -0.31

How did COc1ccc(-c2nnc3c4ccccc4c(C)nn23)cc1S(=O)(=O)NC(C)(C)CO do in these assays?
Dicer inh: 2.9

Results for CC(C)(C)c1ccc(C(=O)Nc2cccc3[nH]ccc23)cc1 ?
Dicer inh: 36

Results for COc1cc(/C=C/c2nc(-c3ccccc3O)n(-c3ccccc3)n2)ccc1O ?
Dicer inh: 6*

How did Cc1nn2c(C(F)(F)F)cc(-c3ccc(Cl)cc3)nc2c1Cl do in these assays?
Dicer inh: -1.3

Results for O=C(CSc1nc2ccccc2nc1N1CCCC1)NC1CCCC1 ?
Dicer inh: -0.33

Results for O=C1CSc2nc(-c3ccccc3)c(-c3ccccc3)n21 ?
Dicer inh: -0.62

How did CS(=O)(=O)n1nc(-c2ccco2)nc1SCc1ccccc1 do in these assays?
Dicer inh: 2.2

Results for CC1=CC(C)(C)N2C(=O)C(=O)c3cc(OC(=O)c4ccc(F)cc4)cc1c32 ?
Dicer inh: 1.4

How did O=C(O)c1cccc2cccc(S(=O)c3ccccc3CO)c12 (stereo not given) do in these assays?
Dicer inh: -0.98

What do the screens show for `Cc1ccc(OCCSc2nc3ccccc3n2CCO)cc1`?
Dicer inh: -0.89

How did Cc1cc(C)nc(NCc2ccco2)n1 do in these assays?
Dicer inh: -0.31

How did CCn1c(CN2c3ccccc3Sc3ccccc32)n[nH]c1=S do in these assays?
Dicer inh: 0.6

Results for CS(=O)(=NS(=O)(=O)c1ccccc1C(F)(F)F)c1ccc(Cl)cc1 (stereo not given) ?
Dicer inh: -0.05

Results for Cc1nnc(N2C(=O)C(O)=C(C(=O)c3ccco3)C2c2ccccc2)s1 (stereo not given) ?
Dicer inh: 1.2

How did NC(=O)Cn1c(SC2CCCCC2)nc2ccccc21 do in these assays?
Dicer inh: 1.7

Results for CCOc1ccc(C2C3=C(CC(C)(C)CC3=O)Nc3nc(-c4ccc(OC)cc4)nn32)cc1 (stereo not given) ?
Dicer inh: 0.71

Results for CC(O)c1nc2ccccc2n1CC(=O)N(c1ccccc1)C(C)C (stereo not given) ?
Dicer inh: 0.62

How did COC(=O)C(C(=O)OC)c1ccc(Cl)cc1[N+](=O)[O-] do in these assays?
Dicer inh: -0.92

What do the screens show for `CCN(CC)C(=S)Sc1nsc(SC(=S)N(CC)CC)c1C#N`?
Dicer inh: 0.69

What do the screens show for `Cc1nc2ccccc2c2c1C(=O)N(c1cccc(C(=O)OCC(=O)c3ccccc3)c1)C2=O`?
Dicer inh: 0.48

What do the screens show for `O=C(Nc1ccc(Cl)cc1)Nc1ncc(C(F)(F)F)cc1Cl`?
Dicer inh: 0.65

Results for CCN(CC)CC(O)Cn1c2ccc(Br)cc2c2cc(Br)cc(Br)c21 (stereo not given) ?
Dicer inh: -0.72

How did CN1CC=C(/C=C/c2ccccc2)CC1 do in these assays?
Dicer inh: 3.8*

How did O=[N+]([O-])c1ccc(NCCCCCO)nc1 do in these assays?
Dicer inh: 0.11

What do the screens show for `COc1cc(OC)cc(C(C)(C)OC(=O)N[C@@H](CC(C)C)C(=O)O)c1`?
Dicer inh: -3.2
